Source: PubChem BioAssay AID504692 (The Scripps Research Institute Molecular Screening Center, 2011)
Several values for one entry are separate records, joined by “and”; a condition that tells them apart may be missing. Identical values can stand only once. The campaign covered roughly 340,000 compounds. About 2,000 (0.59%) were called active. The sample holds actives, similar compounds and a random draw of the others, so the mix is not that of the screen. Values without a mark were called inactive. Cut-off read from the data, not from the text of the source: active = activation mostly above about 9.5% (no sharp cut-off); inactive = mostly below about 7.6%.

target: 5-hydroxytryptamine receptor 5A (Homo sapiens) (UniProt P47898); experiment: activation of human 5-HT5A receptor – cell-based, luminescence, full-deck HTS, counter-screen for OPRM1-OPRD1 heterodimer agonist project, primary screen (AID 504692); conditions: HTR5A agonist assay, at 9.3 µM, stronger effect = higher value;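 note: 0% = cells with vehicle only and 100% = reference agonist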
Sequence (P47898 whole entry, looked up): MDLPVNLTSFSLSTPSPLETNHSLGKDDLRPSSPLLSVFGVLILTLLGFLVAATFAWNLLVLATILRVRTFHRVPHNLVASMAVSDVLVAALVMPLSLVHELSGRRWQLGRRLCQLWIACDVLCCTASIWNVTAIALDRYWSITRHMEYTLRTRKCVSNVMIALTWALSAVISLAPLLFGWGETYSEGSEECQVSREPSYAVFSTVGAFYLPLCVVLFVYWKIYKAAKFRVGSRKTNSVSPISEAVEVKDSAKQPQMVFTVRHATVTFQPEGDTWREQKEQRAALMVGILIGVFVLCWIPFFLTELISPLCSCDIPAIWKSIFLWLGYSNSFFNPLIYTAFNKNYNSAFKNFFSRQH

| Structure (SMILES) | activation |
| --- | --- |
| C/C=C/CC1(CC)C(=O)NC(=S)NC1=O | 0.5% |
| Cc1cc(C(=O)OCC(=O)Nc2c(F)cccc2F)c(C)n1C1CC1 | -0.58% |
| CCOP(=O)(OCC)C(O)c1ccc(OC)cc1OC (stereo not given) | -1.32% |
| Oc1ccc2c3c1OC1[C@H](O)CC[C@@]4(O)[C@@H](C2)N(CC2CC2)CC[C@]314 (stereo not given in full) | 2.68% and -1.51% |
| Cc1ccc(-c2cc(C(=O)N3CCC4(CC3)OCCO4)no2)cc1 | 1.14% |
| CCOC(=O)c1c(C)c(C(=O)N2CCC3(CC2)OCCO3)c(C)n1CC | 10.3% (active) |
| COc1ccc(S(=O)(=O)NCc2ccc(C(=O)N3CCC4(CC3)OCCO4)cc2)cc1 | 3.27% |
| O=C(Cc1ccccc1)N1CCN(C2CCCCCC2)CC1 | 1.91% |
| COC1C(O)C(C)OC(OC2CCC3(C=O)C(CCC4C3CCC3(C)C(C5=CC(=O)OC5)CCC43O)C2)C1O (stereo not given) | 20% (active) |
| CC[N+](CC)(CC)CCCCCCCCCC[N+](CC)(CC)CC | 2.35% |
| C[C@]12CC[C@H](O)C[C@H]1CC[C@@H]1C2CC[C@]2(C)[C@@H](C3=CC(=O)OC3)[C@@H](O)C[C@]12O (stereo not given in full) | 16.5% |
| CCCCCCCCCCCCn1ccc(=N)cc1 | 14.5% (active) |
| CN(C)C(=O)Oc1cc(=O)n2c3c(cccc13)CCC2 | 2.56% |
| CC(C)Oc1cccc(C(=O)C2CCCN(C3CCOCC3)C2)c1 (stereo not given) | 3.38% |
| COC(=O)C(O)(c1ccc(NC(=O)c2ccco2)c(OC)c1)C(F)(F)F (stereo not given) | -2.39% |
